Tests used:
[1] = target: Sphingosine kinase 1 (Homo sapiens) (UniProt Q9NYA1); conditions: at 1 µM;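 note: mean SPHK1 inhibition value reported from the GSK PKIS kinase panel screen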
[2] = target: T1, Sphingosine kinase 2 (Homo sapiens) (UniProt Q9NRA0); conditions: at 0.1 µM
T1 sequence (whole entry): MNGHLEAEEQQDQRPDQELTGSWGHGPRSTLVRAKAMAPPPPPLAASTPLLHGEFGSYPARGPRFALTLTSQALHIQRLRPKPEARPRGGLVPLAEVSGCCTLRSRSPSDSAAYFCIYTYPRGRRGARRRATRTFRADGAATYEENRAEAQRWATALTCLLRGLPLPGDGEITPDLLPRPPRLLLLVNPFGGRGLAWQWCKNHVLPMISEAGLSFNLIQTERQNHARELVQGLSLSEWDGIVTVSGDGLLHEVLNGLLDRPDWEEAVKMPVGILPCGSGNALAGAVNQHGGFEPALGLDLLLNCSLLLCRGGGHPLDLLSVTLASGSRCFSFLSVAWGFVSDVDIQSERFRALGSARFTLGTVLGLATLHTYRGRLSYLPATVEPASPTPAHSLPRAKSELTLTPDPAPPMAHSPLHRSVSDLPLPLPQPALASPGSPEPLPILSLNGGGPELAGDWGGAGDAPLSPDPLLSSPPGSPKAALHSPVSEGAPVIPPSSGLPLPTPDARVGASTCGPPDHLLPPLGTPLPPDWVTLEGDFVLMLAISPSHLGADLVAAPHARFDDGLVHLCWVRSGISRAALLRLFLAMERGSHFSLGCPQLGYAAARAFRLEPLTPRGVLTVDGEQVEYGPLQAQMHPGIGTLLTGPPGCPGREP

[3] = target: T1, Sphingosine kinase 2 (Homo sapiens); conditions: at 1 µM
[4] = target: Casein kinase II subunit alpha (Homo sapiens) (UniProt P68400); conditions: at 0.1 µM
[5] = target: Casein kinase II subunit alpha (Homo sapiens) (UniProt P68400); conditions: at 1 µM
[6] = target: T2, Inhibitor of nuclear factor kappa-B kinase subunit alpha (Homo sapiens) (UniProt O15111); conditions: at 0.1 µM
T2 sequence (whole entry): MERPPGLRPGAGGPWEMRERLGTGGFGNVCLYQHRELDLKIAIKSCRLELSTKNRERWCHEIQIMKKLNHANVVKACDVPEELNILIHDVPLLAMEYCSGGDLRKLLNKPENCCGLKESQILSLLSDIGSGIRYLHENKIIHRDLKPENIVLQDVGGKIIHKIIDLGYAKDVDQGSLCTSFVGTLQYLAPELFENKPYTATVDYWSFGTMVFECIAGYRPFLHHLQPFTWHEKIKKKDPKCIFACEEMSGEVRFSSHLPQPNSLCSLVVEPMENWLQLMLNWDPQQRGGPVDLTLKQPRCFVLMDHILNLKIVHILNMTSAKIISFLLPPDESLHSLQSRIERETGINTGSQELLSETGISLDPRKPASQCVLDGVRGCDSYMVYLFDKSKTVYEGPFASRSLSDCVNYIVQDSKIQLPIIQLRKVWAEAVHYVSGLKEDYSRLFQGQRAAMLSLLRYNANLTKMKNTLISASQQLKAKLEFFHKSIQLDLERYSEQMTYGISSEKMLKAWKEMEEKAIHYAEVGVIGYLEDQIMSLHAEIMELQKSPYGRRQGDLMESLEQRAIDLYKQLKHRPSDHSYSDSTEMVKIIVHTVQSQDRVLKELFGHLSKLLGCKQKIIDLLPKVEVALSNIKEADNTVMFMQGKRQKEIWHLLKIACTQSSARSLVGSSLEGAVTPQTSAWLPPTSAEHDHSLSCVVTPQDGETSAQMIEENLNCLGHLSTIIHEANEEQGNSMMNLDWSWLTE

[7] = target: T2, Inhibitor of nuclear factor kappa-B kinase subunit alpha (Homo sapiens); conditions: at 1 µM
[8] = target: T3, Inhibitor of nuclear factor kappa-B kinase subunit beta (Homo sapiens) (UniProt O14920); conditions: at 0.1 µM
T3 sequence (whole entry): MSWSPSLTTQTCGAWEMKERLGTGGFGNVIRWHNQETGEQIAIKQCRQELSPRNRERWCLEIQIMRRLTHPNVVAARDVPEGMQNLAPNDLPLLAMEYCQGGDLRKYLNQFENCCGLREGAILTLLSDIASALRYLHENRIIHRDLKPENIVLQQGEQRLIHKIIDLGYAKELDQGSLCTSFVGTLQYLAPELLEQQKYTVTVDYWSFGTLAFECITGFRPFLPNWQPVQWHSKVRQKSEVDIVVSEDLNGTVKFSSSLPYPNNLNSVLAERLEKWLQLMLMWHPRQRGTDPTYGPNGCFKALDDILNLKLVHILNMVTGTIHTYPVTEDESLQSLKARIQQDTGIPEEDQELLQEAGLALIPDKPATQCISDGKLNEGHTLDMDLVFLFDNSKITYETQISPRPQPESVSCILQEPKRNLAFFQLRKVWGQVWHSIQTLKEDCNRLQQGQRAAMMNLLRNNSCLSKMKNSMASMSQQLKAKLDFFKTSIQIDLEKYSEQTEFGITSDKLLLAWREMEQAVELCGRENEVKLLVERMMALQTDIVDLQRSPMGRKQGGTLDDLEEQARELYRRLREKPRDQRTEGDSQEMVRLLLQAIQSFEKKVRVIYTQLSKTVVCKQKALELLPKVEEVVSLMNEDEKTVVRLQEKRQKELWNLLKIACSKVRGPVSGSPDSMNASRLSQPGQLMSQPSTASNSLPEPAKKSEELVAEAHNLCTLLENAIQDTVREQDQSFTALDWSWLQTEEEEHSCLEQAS

[9] = target: T3, Inhibitor of nuclear factor kappa-B kinase subunit beta (Homo sapiens); conditions: at 1 µM
[10] = target: T4, Inhibitor of nuclear factor kappa-B kinase subunit epsilon (Homo sapiens) (UniProt Q14164); conditions: at 0.1 µM
T4 sequence (whole entry): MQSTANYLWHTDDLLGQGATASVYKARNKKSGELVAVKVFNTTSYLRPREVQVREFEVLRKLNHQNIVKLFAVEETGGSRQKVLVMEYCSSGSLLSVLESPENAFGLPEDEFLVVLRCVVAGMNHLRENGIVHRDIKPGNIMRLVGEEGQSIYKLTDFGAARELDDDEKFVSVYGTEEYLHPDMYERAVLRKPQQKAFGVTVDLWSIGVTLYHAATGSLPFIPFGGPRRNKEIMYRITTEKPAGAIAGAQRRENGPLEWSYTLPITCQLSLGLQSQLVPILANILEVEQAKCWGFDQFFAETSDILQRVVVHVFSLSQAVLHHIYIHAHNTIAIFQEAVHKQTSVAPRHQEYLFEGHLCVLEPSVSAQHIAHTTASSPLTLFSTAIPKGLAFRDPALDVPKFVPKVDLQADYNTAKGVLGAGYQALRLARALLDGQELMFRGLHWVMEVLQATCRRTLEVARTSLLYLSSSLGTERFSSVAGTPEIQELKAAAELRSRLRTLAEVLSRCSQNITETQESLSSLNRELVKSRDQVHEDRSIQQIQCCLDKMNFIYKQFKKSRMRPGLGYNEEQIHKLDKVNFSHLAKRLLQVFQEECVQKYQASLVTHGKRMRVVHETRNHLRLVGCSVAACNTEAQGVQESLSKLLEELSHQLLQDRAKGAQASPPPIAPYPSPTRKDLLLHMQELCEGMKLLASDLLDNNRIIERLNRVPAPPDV

[11] = target: T4, Inhibitor of nuclear factor kappa-B kinase subunit epsilon (Homo sapiens); conditions: at 1 µM
[12] = target: T5, Serine/threonine-protein kinase Nek1 (Homo sapiens) (UniProt Q96PY6); conditions: at 0.1 µM
T5 sequence (whole entry): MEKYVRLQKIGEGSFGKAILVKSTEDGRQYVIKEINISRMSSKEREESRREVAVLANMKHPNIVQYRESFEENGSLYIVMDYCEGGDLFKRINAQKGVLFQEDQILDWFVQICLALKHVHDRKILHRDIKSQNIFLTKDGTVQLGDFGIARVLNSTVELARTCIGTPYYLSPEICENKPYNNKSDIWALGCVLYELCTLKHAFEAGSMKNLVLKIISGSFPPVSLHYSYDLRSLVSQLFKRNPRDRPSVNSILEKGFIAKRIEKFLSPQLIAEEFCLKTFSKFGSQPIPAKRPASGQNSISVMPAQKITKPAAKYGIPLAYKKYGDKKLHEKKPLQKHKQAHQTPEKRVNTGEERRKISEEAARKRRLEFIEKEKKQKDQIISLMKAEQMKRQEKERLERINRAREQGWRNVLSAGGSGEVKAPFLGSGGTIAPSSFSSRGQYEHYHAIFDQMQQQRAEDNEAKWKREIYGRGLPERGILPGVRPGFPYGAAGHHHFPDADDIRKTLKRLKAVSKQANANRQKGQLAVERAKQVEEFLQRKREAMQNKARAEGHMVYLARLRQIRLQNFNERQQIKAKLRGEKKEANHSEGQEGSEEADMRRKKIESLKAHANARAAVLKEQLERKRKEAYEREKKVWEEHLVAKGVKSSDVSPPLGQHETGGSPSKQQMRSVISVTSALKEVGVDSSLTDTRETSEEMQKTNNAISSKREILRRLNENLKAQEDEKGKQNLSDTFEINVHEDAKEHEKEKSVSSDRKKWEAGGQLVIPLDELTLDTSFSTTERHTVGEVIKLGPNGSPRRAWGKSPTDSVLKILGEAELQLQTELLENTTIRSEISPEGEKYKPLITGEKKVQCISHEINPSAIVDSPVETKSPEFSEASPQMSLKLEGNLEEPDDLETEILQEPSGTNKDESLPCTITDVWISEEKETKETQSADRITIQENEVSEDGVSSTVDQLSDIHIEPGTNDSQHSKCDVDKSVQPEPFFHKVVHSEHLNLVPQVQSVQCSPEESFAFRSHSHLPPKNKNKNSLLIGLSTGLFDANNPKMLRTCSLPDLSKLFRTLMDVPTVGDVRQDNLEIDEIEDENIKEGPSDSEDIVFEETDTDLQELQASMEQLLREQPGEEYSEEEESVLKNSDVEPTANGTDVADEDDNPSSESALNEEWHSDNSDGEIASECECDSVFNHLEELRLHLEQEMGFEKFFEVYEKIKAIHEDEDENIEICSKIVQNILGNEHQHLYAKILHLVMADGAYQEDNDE

[13] = target: T5, Serine/threonine-protein kinase Nek1 (Homo sapiens); conditions: at 1 µM
[14] = target: T6, Serine/threonine-protein kinase Nek2 (Homo sapiens) (UniProt P51955); conditions: at 0.1 µM
T6 sequence (whole entry): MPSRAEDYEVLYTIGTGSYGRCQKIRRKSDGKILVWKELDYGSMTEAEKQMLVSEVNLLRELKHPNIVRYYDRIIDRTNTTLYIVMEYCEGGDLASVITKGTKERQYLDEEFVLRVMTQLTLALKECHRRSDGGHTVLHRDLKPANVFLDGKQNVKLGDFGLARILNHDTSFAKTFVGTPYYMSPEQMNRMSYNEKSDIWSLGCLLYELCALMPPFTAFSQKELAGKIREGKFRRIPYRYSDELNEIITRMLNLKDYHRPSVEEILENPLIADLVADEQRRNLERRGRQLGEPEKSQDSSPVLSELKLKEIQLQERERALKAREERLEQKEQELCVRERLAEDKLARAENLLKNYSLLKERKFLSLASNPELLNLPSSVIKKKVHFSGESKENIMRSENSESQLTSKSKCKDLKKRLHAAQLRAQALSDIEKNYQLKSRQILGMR

[15] = target: T6, Serine/threonine-protein kinase Nek2 (Homo sapiens); conditions: at 1 µM
[16] = target: Serine/threonine-protein kinase Nek6 (Homo sapiens) (UniProt Q9HC98); conditions: at 0.1 µM
[17] = target: Serine/threonine-protein kinase Nek6 (Homo sapiens) (UniProt Q9HC98); conditions: at 1 µM
[18] = target: Serine/threonine-protein kinase Nek7 (Homo sapiens) (UniProt Q8TDX7); conditions: at 0.1 µM
[19] = target: Serine/threonine-protein kinase Nek7 (Homo sapiens) (UniProt Q8TDX7); conditions: at 1 µM
[20] = target: T7, Serine/threonine-protein kinase Nek9 (Homo sapiens) (UniProt Q8TD19); conditions: at 0.1 µM;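 note: reported value is the mean percent inhibition of NEK9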
T7 sequence (whole entry): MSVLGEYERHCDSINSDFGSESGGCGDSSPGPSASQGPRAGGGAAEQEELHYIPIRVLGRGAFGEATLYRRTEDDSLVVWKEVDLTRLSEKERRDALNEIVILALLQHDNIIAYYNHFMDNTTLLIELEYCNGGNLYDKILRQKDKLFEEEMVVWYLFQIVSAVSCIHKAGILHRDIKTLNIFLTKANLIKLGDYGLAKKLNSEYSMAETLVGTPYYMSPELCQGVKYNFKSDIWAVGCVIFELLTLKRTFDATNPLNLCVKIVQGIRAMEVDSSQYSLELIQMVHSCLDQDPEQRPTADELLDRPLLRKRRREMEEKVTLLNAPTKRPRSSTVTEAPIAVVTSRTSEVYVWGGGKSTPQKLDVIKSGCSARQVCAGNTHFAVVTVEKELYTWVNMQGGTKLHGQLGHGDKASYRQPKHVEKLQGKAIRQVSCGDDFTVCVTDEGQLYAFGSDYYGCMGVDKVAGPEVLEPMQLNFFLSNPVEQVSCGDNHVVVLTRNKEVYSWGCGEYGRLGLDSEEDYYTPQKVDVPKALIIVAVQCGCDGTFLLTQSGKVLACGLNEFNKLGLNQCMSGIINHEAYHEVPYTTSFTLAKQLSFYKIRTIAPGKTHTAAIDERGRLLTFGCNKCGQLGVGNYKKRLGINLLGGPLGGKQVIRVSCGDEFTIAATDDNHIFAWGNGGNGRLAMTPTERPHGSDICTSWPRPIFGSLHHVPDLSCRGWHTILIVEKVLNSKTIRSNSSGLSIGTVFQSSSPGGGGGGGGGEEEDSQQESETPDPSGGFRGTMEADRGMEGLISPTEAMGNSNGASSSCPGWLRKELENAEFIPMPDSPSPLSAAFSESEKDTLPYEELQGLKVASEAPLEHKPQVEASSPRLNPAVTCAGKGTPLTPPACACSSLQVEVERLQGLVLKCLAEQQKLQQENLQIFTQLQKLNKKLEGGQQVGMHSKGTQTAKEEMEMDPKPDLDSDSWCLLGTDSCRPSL

Sequence of Serine/threonine-protein kinase Nek6 (Homo sapiens) (Q9HC98 whole entry): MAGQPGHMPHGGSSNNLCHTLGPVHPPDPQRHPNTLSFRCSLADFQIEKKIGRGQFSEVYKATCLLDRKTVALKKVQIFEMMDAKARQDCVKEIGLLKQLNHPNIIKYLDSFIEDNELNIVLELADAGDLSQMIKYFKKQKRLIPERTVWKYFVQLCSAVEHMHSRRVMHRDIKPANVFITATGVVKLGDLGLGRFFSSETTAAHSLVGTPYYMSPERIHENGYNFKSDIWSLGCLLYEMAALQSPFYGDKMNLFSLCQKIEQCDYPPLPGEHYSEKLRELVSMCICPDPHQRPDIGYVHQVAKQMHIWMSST
Sequence of Casein kinase II subunit alpha (Homo sapiens) (P68400 whole entry, looked up): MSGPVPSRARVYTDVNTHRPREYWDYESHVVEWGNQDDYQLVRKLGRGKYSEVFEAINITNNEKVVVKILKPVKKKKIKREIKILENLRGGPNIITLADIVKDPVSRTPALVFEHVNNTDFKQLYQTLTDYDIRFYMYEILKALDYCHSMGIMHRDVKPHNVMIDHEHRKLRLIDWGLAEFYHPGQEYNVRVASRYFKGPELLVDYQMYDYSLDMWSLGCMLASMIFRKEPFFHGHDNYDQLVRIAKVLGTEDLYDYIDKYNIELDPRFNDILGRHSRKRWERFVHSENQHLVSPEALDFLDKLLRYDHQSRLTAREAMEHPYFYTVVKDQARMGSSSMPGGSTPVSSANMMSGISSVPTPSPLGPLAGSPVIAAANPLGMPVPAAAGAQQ
Sequence of Serine/threonine-protein kinase Nek7 (Homo sapiens) (Q8TDX7 whole entry, looked up): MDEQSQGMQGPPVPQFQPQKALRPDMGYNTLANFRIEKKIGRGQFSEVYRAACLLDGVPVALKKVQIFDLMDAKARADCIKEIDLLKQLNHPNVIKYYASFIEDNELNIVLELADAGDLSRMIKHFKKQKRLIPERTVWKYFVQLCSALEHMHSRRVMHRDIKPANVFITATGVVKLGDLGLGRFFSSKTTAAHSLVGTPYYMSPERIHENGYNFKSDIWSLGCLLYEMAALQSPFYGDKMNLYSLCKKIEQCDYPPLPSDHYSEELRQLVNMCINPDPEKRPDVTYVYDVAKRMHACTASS
Sequence of Sphingosine kinase 1 (Homo sapiens) (Q9NYA1 whole entry): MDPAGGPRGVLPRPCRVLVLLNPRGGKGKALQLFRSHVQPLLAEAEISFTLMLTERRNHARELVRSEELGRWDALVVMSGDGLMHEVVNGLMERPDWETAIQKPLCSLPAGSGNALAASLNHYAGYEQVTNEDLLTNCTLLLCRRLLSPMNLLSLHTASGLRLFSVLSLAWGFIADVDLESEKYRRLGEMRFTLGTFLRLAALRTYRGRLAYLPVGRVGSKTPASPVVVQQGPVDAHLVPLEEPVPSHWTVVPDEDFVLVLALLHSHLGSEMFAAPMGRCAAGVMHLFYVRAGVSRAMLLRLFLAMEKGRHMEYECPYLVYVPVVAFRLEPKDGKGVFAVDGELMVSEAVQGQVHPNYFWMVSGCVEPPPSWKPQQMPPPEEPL

[O-][S+]1CCN(Cc2ccc(-c3ccc4ncnc(Nc5ccc(OCc6ccccc6)c(Cl)c5)c4c3)o2)CC1
inhibition [1]: 0.98%
inhibition [2]: 0.01%
inhibition [3]: 2.21%
inhibition [4]: 3.5%
inhibition [5]: 2.9%
inhibition [6]: 2.69%
inhibition [7]: -1.63%
inhibition [8]: 2.83%
inhibition [9]: 1.96%
inhibition [10]: 1.93%
inhibition [11]: 1.71%
inhibition [12]: 0.94%
inhibition [13]: 0.52%
inhibition [14]: 3.08%
inhibition [15]: 0.41%
inhibition [16]: 3.35%
inhibition [17]: 1.93%
inhibition [18]: 1.32%
inhibition [19]: 5.75%
inhibition [20]: 0.79%

— ChEMBL document CHEMBL1961873, “Compounds: GSK PKIS; Assays: Nanosyn kinase panel” (2012)
